# Screening data deposited in PubChem BioAssay by National Center for Advancing Translational Sciences (NCATS).
# SARS PLP yeast: qHTS of Yeast-based Assay for SARS-CoV PLP; S. cerevisiae expressing SARS-CoV PLpro, growth rescue; Potency, µM (titrated, usually from 32.9 µM), inactives show at the highest dose activity, positive = growth rescue, actives largely listed as activators; actives 0.19% (n = 330,000); calls by dose curve; also: potency is read from the fitted curve at half-maximal effect; 0% is about no effect; nearly all actives have a fitted effect of over 55% in size
# CHX counter: Cycloheximide Counterscreen for Small Molecule Inhibitors of Shiga Toxin. cell reporter, cycloheximide protein synthesis inhibition counterscreen. max response, %. actives 12% (n = 300,000); in the data active = max response mostly above about 13%, no sharp cut-off; inactive = mostly below about 14%; also: read at 38.3 µM for the half of the compounds with a filed dose; 0% is about no effect
# NS1 inh: qHTS Assay for Inhibitors of Influenza NS1 Protein Function; Potency, µM (highest dose often 46.1 µM), for the others: top-dose activity, positive = more growth; actives 0.4% (n = 270,000); calls by dose curve; also: potency is read from the fitted curve at half-maximal effect; actives are rising curves; nearly all actives have a fitted effect of over 50% in size
#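 Compounds were scored for reversing the slow growth caused by influenza A NS1 in S. cerevisiae, measured by optical density at 600 nm. Assay medium contained 2% galactose at pH 6.0; NS1-free yeast of the same strain were the positive control.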
# Shiga inhibitor: A qHTS for Small Molecule Inhibitors of Shiga Toxin; Vero cells, Shiga toxin protein synthesis inhibition reporter; inhibition, % at 38.7 µM; actives 9.2% (n = 290,000); AID 2315, 2010; in the data active = inhibition mostly above about 28%, no sharp cut-off; inactive = mostly below about 43%; also: 0% is about no effect
# Pf growth 48h: Primary qHTS for delayed death inhibitors of the malarial parasite plastid, 48 hour incubation; Potency, µM (titrated, usually from 28.7 µM), for inactives: at the highest dose activity change, negative = inhibition, usual class: inhibitors; AID 504832, 2011; actives 5.9% (n = 310,000); P. falciparum luciferase growth in erythrocytes, 48 h; also: potency is read from the fitted curve at half-maximal effect; % is scaled to controls: 0 for no effect and ±100 for the full control effect
#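 Parasite viability was followed by luminescence of a genomically integrated firefly luciferase. Cultures held 0.1% parasitemia at 2% hematocrit (final), incubated under 5% CO2 at 37 C.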
# Pf growth 96h: Primary qHTS for delayed death inhibitors of the malarial parasite plastid, 96 hour incubation; P. falciparum luciferase reporter growth, 96 h; Potency, µM (doses to about 28.7 µM), without a hit: at the highest dose activity change, negative = inhibition, actives largely listed as inhibitors; actives 6.9% (n = 320,000); also: potency is read from the fitted curve at half-maximal effect; % is scaled to controls: 0 for no effect and ±100 for the full control effect
#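 Plates of compound plus infected erythrocytes (2% hematocrit, 0.05% parasitemia final) incubate 96 hours, 37 C, 5% CO2. Detection reagent added; reduced luminescence from the parasites' luciferase reporter flags inhibition.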
# * marks the source's active call; other numbers are inactive results; i = inactive; ? = inconclusive; · = no result shown. This is a sample that favours compounds with a hit; in the whole collection about 21% have one here. Unless noted, calls follow the shape of the dose curve; as a rule, active = well fitted inhibition curve with a large enough effect; inconclusive = small, poorly fitted or top-dose-only effect, or another doubt; inactive = no such curve, though single readings can be large or run the other way.
SMILES,SARS PLP yeast,CHX counter,NS1 inh,Shiga inhibitor,Pf growth 48h,Pf growth 96h
COc1ccc(-n2nc(C(=O)NCC(=O)Nc3ccccn3)c3ccccc3c2=O)cc1,2.9%,-2.9,5.6%,-29.2,30.6%,34.3%
CC(=O)N1CCN(c2ccc(NC(=O)c3ccc([N+](=O)[O-])o3)cc2Cl)CC1,-16.7%,24.7*,-14.7%,50.2*,?,5.22µM*
COC(=O)c1sc2nc(CN3CCOCC3)nc(N3CCOCC3)c2c1C,1.9%,-4.0,0.3%,17.3,10.4µM*,22.2%
CCc1ccccc1NC(=O)c1noc(C(C)C)c1[N+](=O)[O-],-4.5%,5.2,·,20.8,9.5%,-12.0%
NC(=S)N/N=C/c1cccnc1,·,·,·,·,-10.0%,-12.3%
COc1ccc(CCNC(=O)Cn2nnc(-c3cccs3)n2)cc1OC,2.4%,-2.6,-10.4%,-15.3,3.6%,0.0%
CCOc1ccc(Oc2ccccc2NC(=O)CCNC(C)=O)cc1,-2.5%,0.6,·,-2.5,2.3%,-27.5%
COc1ccc([C@H]2[C@H](C(=O)OC(C)(C)C)N3N=Cc4ccccc4C3C23C(=O)c2ccccc2C3=O)cc1OC (stereo partly specified),-0.4%,10.4,7.0%,45.8,10.4µM*,9.28µM*
O=C(Nc1ccccn1)c1ccc(C(=O)c2ccccc2)cc1,2.3%,·,·,·,91.9%,215.0%
COc1ccc(-c2ccc(-c3noc(-c4cccc(OC)c4)n3)c(OC)n2)cc1,11.6%,-2.1,-5.2%,-16.6,29.0%,?
CN(CCN1CCc2ccccc2C1)Cc1nc(-c2ccc3c(c2)OCO3)no1,-0.8%,-1.4,-2.2%,-8.3,17.0%,?
CNNC(=S)Nc1cccc(C(F)(F)F)c1,-0.8%,-2.2,5.1%,-3.2,4.15µM*,?
COc1ccc(C(c2nnnn2Cc2ccccc2)N2CCN(C(=O)c3ccco3)CC2)cc1 (stereo unspecified),-1.7%,28.5*,-8.5%,-2.6,?,·
CC(C)COC(=O)/C(C#N)=C/c1c[nH]c2ccccc12,6.4%,18.0*,-0.8%,42.9,11.1%,18.4%
COc1ccc(CN(C)CC(=O)Nc2cc3oc4ccccc4c3cc2OC)c(OC)c1,-25.3%,-0.4,-16.5%,1.2,?,9.28µM*
CC(=O)Nc1ccc(SCC(=O)c2cc(C)n(Cc3cccs3)c2C)cc1,10.3%,77.2*,?,100.8*,171.5%,19.0%
COc1ccc(-c2nc3c(c(=O)c4ccccc4n3C)c(=O)n2Cc2ccccc2)cc1,-16.9%,-1.0,11.6%,-3.6,-19.5%,2.94µM*
COc1cccc(-c2nnn(CCC(=O)O)n2)c1,1.0%,-1.6,-4.8%,-6.2,8.0%,?
Cc1cccc(Nc2sc(C(=O)c3cc4cc(Cl)ccc4o3)c(N)c2C#N)c1,-1.7%,-3.5,?,-4.9,-5.8%,-8.4%
Cc1ccc(NC(=S)c2nc3ccccc3[nH]2)cc1,-15.5%,71.8*,-64.5%,66.2*,185.3%,66.8%
O=C(NCC1CCCO1)c1nn2cccnc2c1Cl (stereo unspecified),4.6%,24.0*,16.0%,28.5*,65.3%,2.9%
Cc1ccc(C(C)NC(=O)CSc2ccc(S(=O)(=O)N3CCOCC3)cn2)cc1C (stereo unspecified),-4.3%,·,·,·,11.7µM*,?
Fc1ccc(CN2CCCN(Cc3nc(-c4ccc5c(c4)OCO5)no3)CC2)cc1,0.2%,14.7*,-3.0%,12.1,-13.1%,10.1%
Cc1cc(C(=O)NCCc2ccc(S(N)(=O)=O)cc2)no1,3.6%,-8.4,·,-17.9,-10.0%,-26.2%
CCC(=O)N1CCN(c2ccc(Cl)cc2NC(=O)c2ccc([N+](=O)[O-])o2)CC1,-2.3%,10.1,14.1%,-10.3,?,10.4µM*
SMILES,SARS PLP yeast,CHX counter,NS1 inh,Shiga inhibitor,Pf growth 48h,Pf growth 96h
COc1ccc(C(C(=O)NC2CCCC2)N(C(=O)c2ccoc2C)c2ccc(C)c(C)c2)cc1 (stereo unspecified),-28.8%,14.8,15.3%,-7.7,?,1.04µM*
COc1ccc(NC(=O)CSc2nc3ccc(OC)cc3[nH]2)cc1,-0.9%,3.6,6.8%,1.0,2.5%,34.1%
CCOC(=O)N1CCN(CCC(=O)Nc2cccc(Cl)c2C)CC1,4.3%,-2.3,7.6%,·,?,-26.2%
CCCc1cc(=O)n2[nH]c(SCc3ccc(Cl)cc3)nc2n1,-1.3%,12.3,2.9%,62.7,16.7%,23.1%
COc1ccc2[nH]c(=O)c(C(c3nnnn3C(C)(C)C)N(Cc3ccco3)CC3CCCO3)cc2c1 (stereo unspecified),7.7%,8.2,-19.4%,-9.1,9.28µM*,5.86µM*
Brc1ccc(-c2csc(Nc3nc(-c4ccc(Br)cc4)cs3)n2)cc1,-1.6%,21.6*,?,41.5,?,?
CSCCC(NC(C)=O)C(=O)Oc1ccc2c3c(c(=O)oc2c1)CCCC3 (stereo unspecified),-5.3%,12.1,-30.2%,4.9,55.4%,?
Clc1cccc(CNc2nc(-c3cccnc3)nc3ccccc23)c1,-59.9%,-5.1,-15.0%,-4.5,?,?
O=C(Cc1c(F)cccc1Cl)Nc1nc2ccccc2s1,-3.4%,38.3*,-2.6%,113.0*,23.7%,14.0%
COc1ccc(C(=O)C2CCN(C(=S)Nc3ccc(F)cc3)CC2)cc1,7.7%,-3.0,·,-9.5,6.8%,?
COC(=O)C1=CN(Cc2ccc(OC)cc2)C=C(C(=O)OC)C1c1cc(OC)c(OC)c(OC)c1,0.4%,0.8,3.7%,-5.7,1.31µM*,?
CN(CC(=O)NC1CCCC1)S(=O)(=O)c1cccc(Cl)c1,6.3%,·,·,·,·,·
O=C(Nc1nnc(C2CCCCC2)s1)c1cccs1,-8.0%,28.4*,-15.1%,21.8,275.0%,194.5%
O=C(NCCc1cn2ccccc2n1)c1cc(COc2c(F)cccc2F)on1,-5.1%,17.1*,-49.3%,51.7,-5.0%,-26.0%
Cc1ccc(OCCN2CCOCC2)cc1C,-4.1%,16.8*,9.4%,39.6,11.2%,?
COc1ccc(/C=N/NC(=O)c2ccccc2F)cc1CN1CCN(c2ccc(F)cc2)CC1,-6.5%,10.8,16.8%,-5.7,-9.2%,?
COc1ccc(-c2c(C)n([O-])c3c([n+]2=O)CCCC3)cc1OC,1.0%,-1.5,3.9%,-1.9,11.1%,?
Cc1ccc(CN(C)c2nc(-c3cccnc3)nc3ccccc23)o1,-1.2%,0.4,-22.6%,-7.7,?,11.7µM*
COc1ccc(/C=N/NC(=O)c2cc(-c3ccc4c(c3)OCO4)n[nH]2)cc1OC,0.1%,28.7*,9.3%,9.4,?,11.7µM*
O=C(CN(Cc1ccco1)Cc1cccs1)N1CCN(S(=O)(=O)c2cccc(F)c2)CC1,9.9%,·,·,·,13.1µM*,?
CCC(=O)c1cn(CC(=O)Nc2ccc(OC)cc2)c2ccccc12,0.7%,-3.6,8.1%,-3.9,25.6%,2.8%
COc1ccc(C(=O)O/N=C(\N)c2ccc(Br)cc2)cc1,-7.6%,61.6*,-63.9%,82.5*,?,-19.2%
CC(=O)c1cccc(N(C(=O)CNC(=O)c2ccco2)C(C(=O)NCC2CCCO2)c2ccccc2)c1 (stereo unspecified),-2.9%,-0.9,-7.6%,6.8,-5.6%,25.4%
CNC(=O)c1ccc(Nc2nnc(-c3ccc(C)c(S(=O)(=O)NCC4CCCO4)c3)c3ccccc23)cc1 (stereo unspecified),10.0%,-1.4,-16.8%,-9.3,5.22µM*,?
